Screening results from PubChem BioAssay.
STK33 inh – STK33 kinase inhibitors, primary screen, biochemical, luminescence, ADP-Glo, MBP substrate; Serine/threonine-protein kinase 33 (Homo sapiens), Q9BYT3; inhibition, % at 12.5 µM; actives 0.44% (n = 27,000); in the data active = inhibition above about 20%
Target sequence (Q9BYT3 whole entry, looked up): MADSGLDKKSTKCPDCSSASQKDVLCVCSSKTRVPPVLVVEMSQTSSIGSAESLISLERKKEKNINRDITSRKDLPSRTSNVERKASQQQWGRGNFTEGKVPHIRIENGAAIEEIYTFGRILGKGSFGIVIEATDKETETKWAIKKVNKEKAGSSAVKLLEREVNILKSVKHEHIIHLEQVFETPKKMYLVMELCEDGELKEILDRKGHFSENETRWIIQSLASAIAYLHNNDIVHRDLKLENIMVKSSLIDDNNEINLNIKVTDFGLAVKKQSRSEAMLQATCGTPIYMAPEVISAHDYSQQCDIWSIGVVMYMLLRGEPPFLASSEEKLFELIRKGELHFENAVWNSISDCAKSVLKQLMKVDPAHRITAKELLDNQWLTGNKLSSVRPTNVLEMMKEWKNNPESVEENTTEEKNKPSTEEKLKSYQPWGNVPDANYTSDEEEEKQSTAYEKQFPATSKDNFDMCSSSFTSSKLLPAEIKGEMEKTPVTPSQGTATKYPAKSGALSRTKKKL
NOMO-1 viab – NOMO-1 AML cell viability reduction, primary screen, STK33 inhibitor project, CellTiter-Glo luminescence; NOMO-1 AML viability, 72 h; inhibition, % (test concentration not listed); actives 7.5% (n = 37,000); in the data active = inhibition above about 80%
PD-1 reverse act – activators reversing PD-1 mediated T-cell inhibition, primary screen, luminescence, primary human CD4 T cells, PD-L1 beads | CellTiter-Glo 96 h | activation, % (test concentration not listed) | 29,000 tested, under 10 active; call rule not given here
A number is an active result; 0 = inactive; - = no result given. The sample as a whole holds a higher share of hits than the screen did.

SMILES	STK33 inh	NOMO-1 viab	PD-1 reverse act
C[C@H]1CN([C@@H](C)CO)C(=O)c2cc(NC(=O)Nc3ccc(C(F)(F)F)cc3)ccc2O[C@H]1CN(C)Cc1ccc(Cl)c(Cl)c1	0	107	0
CC1CCC2(C(=O)O)CCC3(C)C(=CCC4C5(C)C[C@@H](O)[C@@H](O)C(C)(CO)C5CCC43C)C2C1(C)O (some centres undefined)	0	0	0
Cc1ccc(C)c(NC(=O)C2CN(S(=O)(=O)c3ccccc3)CCN2S(=O)(=O)c2ccccc2)c1 (centres undefined)	0	0	0
Cc1ccc(NC(=O)CSc2nnc(-c3ccc(Cl)c(Cl)c3)n2C)cc1C	0	0	-
O=C(CN1CCCCC1)Nc1nonc1NC(=O)CN1CCCCC1	0	0	-
COc1ccc(C(C)C)cc1S(=O)(=O)n1cnc2ccccc21	0	122.6	0
C[C@H]1CN([C@@H](C)CO)C(=O)c2cc(NC(=O)Cc3ccccc3)ccc2O[C@H]1CN(C)Cc1ccc2c(c1)OCO2	0	95	0
CCOC(=O)c1ccc(NC(=O)Cn2c(=O)oc3ccccc32)cc1	0	0	0
O=C(CSc1n[nH]c(-c2ccco2)n1)Nc1ccc(I)cc1	0	0	0
Cc1noc(C)c1NC(=O)Nc1ccc2c(c1)C(=O)N([C@@H](C)CO)C[C@H](C)[C@@H](CN(C)Cc1ccc(C(=O)Nc3ccccc3N)cc1)O2	-	0	0
C[C@H](CO)N1C[C@H](C)[C@@H](CN(C)Cc2ccc(Cl)c(Cl)c2)Oc2c(NC(=O)C3CC3)cccc2C1=O	-	0	-
Cc1cccc(NC(=O)CSc2nnc(-c3cccc(Br)c3)n2-c2ccccc2)c1	0	0	0
C[C@H]1CN([C@@H](C)CO)C(=O)Cc2cc(NC(=O)CCCCCC(=O)Nc3ccccc3N)ccc2O[C@@H]1CN(C)C	-	0	0
O=C(CSc1nnc(-c2ccncc2)n1-c1ccccc1)Nc1ccc(C(F)(F)F)cc1	0	0	0
CCOC(=O)c1nn(-c2ccccc2)c(C#N)c1NC(=O)c1nn(CC)cc1Br	-	115	0
CC(=O)c1cccc(NC(=S)NCCn2cc(Cl)cn2)c1	0	0	-
CCn1c(SCC(=O)Nc2cccc(Br)c2)nnc1-c1ccco1	0	0	-
C[C@H](CO)N1C[C@H](C)[C@@H](CN(C)Cc2ccc(-c3ccccc3)cc2)Oc2ccc(NC(=O)Nc3ccc(F)cc3)cc2C1=O	-	0	0
O=[N+]([O-])c1ccc(S(=O)(=O)CC(CN2CCOCC2)N2CCOCC2)cc1 (centres undefined)	0	102	0
O=C(COc1ccc(C(=O)Nc2ccc(Cl)cc2)cc1)Nc1ccccc1C(F)(F)F	0	0	0
C[C@H](CO)N1C[C@H](C)[C@H](CN(C)Cc2ccc3c(c2)OCO3)Oc2ccc(NC(=O)C3CCCCC3)cc2C1=O	0	94	0
C[C@H]1CN([C@@H](C)CO)C(=O)c2cc(NC(=O)Nc3ccc(C(F)(F)F)cc3)ccc2O[C@H]1CN(C)CC1CCCCC1	0	105	0
C[C@@H]1CN([C@H](C)CO)C(=O)c2cc(NC(=O)Nc3ccc(C(F)(F)F)cc3)ccc2O[C@@H]1CN(C)Cc1ccc(Cl)c(Cl)c1	-	114	0
C[C@@H]1CN([C@H](C)CO)C(=O)c2cc(NS(=O)(=O)c3ccc(Cl)cc3)ccc2O[C@@H]1CN(C)Cc1ccccc1	-	87.3	0
C[C@H]1CN([C@@H](C)CO)C(=O)c2cccc(NC(=O)CCCCCC(=O)Nc3ccccc3N)c2O[C@@H]1CN(C)Cc1ccncc1	-	0	0
SMILES	STK33 inh	NOMO-1 viab	PD-1 reverse act
COc1ccc(I)cc1C(Nc1cc(C)ccn1)c1ccc2cccnc2c1O (centres undefined)	0	111	0
COc1ccc(NC(=O)Nc2ccc3c(c2)CC(=O)N([C@@H](C)CO)C[C@H](C)[C@@H](CN(C)Cc2ccc(C(F)(F)F)cc2)O3)cc1	0	0	-
Cc1ccc(S(=O)(=O)N(C)C[C@H]2Oc3c(NC(=O)Nc4ccc(C(F)(F)F)cc4)cccc3C(=O)N([C@H](C)CO)C[C@H]2C)cc1	-	85	0
O=C(NCc1cccnc1)c1ccc(Cl)c(S(=O)(=O)N2CCOCC2)c1	0	0	0
CCOC(=O)c1oc2ccccc2c1NC(=O)CCN1CCCCC1	-	0	0
CCOC(=O)N1CCc2c(sc3[nH]c(=S)n(-c4ccccc4)c(=O)c23)C1	-	0	0
O=C(O)COc1c(-c2ccccc2)oc2ccccc2c1=O	0	0	0
Oc1c(C(Nc2cccc(Cl)c2)c2cccnc2)ccc2cccnc12 (centres undefined)	-	115	0
COc1ccc(CN(C)C[C@H]2Oc3ccc(NC(=O)Nc4ccc(OC)cc4)cc3CC(=O)N([C@@H](C)CO)C[C@H]2C)cc1	0	0	-
NCCCCCCNS(=O)(=O)c1cccc2c(Cl)cccc12	0	0	0
Cc1c(-n2c(/C=C\c3ccc([N+](=O)[O-])o3)nc3ccccc3c2=O)c(=O)n(-c2ccccc2)n1C	0	114.6	-
C[C@H]1CN([C@@H](C)CO)C(=O)c2cccc(NC(=O)NC3CCCCC3)c2O[C@H]1CN(C)Cc1ccccc1	-	0	0
COc1ccc(C(C)C)cc1S(=O)(=O)Nc1ccccn1	0	0	0
C[C@@H]1CN([C@H](C)CO)C(=O)c2cc(NC(=O)Nc3ccc(C(F)(F)F)cc3)ccc2O[C@H]1CN(C)Cc1ccc(Cl)c(Cl)c1	-	123	0
CSc1sc(C(=O)O)c2c1S(=O)(=O)N(C)c1ccccc1-2	-	0	0
C[C@@H]1CCCCO[C@@H](CN(C)Cc2ccc(C(=O)Nc3ccccc3N)cc2)[C@@H](C)CN([C@H](C)CO)C(=O)c2cc(NS(=O)(=O)c3ccc(Cl)cc3)ccc2O1	-	127.1	0
COc1ccc(C#Cc2ccc3c(c2)[C@]2(C(=O)N3)[C@H](c3ccc(O)cc3)N3[C@H](c4ccccc4)[C@H](c4ccccc4)OC(=O)[C@H]3[C@@H]2C(=O)N2CCN(c3ncccn3)CC2)cc1	0	-	-
O=C(c1cccc(S(=O)(=O)NC2CCCCCC2)c1)N1CCCc2ccccc21	-	0	0
C[C@@H]1CN([C@H](C)CO)C(=O)c2cc(NC(=O)Cc3ccccc3)ccc2O[C@H]1CN(C)Cc1ccc2c(c1)OCO2	0	0	0
COc1ccc(S(=O)(=O)Nc2cccc3c2O[C@@H](CN(C)Cc2ccc(C(F)(F)F)cc2)[C@@H](C)CN([C@H](C)CO)C3=O)cc1	-	96	0
NCCNS(=O)(=O)c1cccc2cnccc12	44	0	0
Cc1c(Cl)cccc1NC(=O)CSC1CC(=O)N(c2ccccc2)C1=O (centres undefined)	0	0	-
O=C(Nc1ccc(I)cc1C(=O)NCc1cccnc1)c1ccccc1Cl	0	0	0
C[C@@H]1CCCCO[C@H](CN(C)Cc2ccc(C(=O)Nc3ccccc3N)cc2)[C@@H](C)CN([C@H](C)CO)C(=O)c2cc(NS(C)(=O)=O)ccc2O1	-	0	0
COc1ccc(NC(=O)Nc2ccc3c(c2)C(=O)N([C@@H](C)CO)C[C@@H](C)[C@@H](CN(C)Cc2ccc4c(c2)OCO4)O3)cc1	-	0	-
C[C@H]1CN([C@@H](C)CO)C(=O)c2cccc(NC(=O)Nc3ccc(F)cc3)c2O[C@@H]1CN(C)S(=O)(=O)c1ccc(Cl)cc1	-	0	-
C[C@@H]1CN([C@@H](C)CO)C(=O)c2cc(NC(=O)Nc3ccc(F)cc3)ccc2O[C@H]1CN(C)Cc1ccccc1	-	0	0
N#C/C(=C/c1ccc(O)c(O)c1)C(=O)OC/C=C/c1ccccc1	0	99	-
